MCF10A rereplic: DNA re-replication induction in MCF 10a cells | MCF 10A DNA re-replication, Hoechst nuclear intensity, 48 h | Potency, µM (titrated, usually from 46.1 µM), inactives show top-dose activity, positive = re-replication, hits mostly activators | 350,000 compounds, 2.9% hits | AID 624296; further: potency means the concentration at half of the fitted maximal effect; % of control where 0% means no effect; nearly all actives have a fitted effect of over 50% in size
RORgamma inh: ROR gamma (mouse) transcription inhibition. Drosophila S2 Gal4-RORgamma UAS-luciferase reporter, 20 h. Potency, µM (top dose mostly 53.6 µM), for inactives: at the top dose activity change, negative = inhibition, actives largely listed as inhibitors. 310,000 compounds, 5.4% hits. AID 2551; further: potency means the concentration at half of the fitted maximal effect; on the % scale 0 is the no-effect control and ±100 the full control effect; nearly all actives have a fitted effect of over 60% in size
Target sequence (P51450 whole entry, looked up, the tested form may be a part): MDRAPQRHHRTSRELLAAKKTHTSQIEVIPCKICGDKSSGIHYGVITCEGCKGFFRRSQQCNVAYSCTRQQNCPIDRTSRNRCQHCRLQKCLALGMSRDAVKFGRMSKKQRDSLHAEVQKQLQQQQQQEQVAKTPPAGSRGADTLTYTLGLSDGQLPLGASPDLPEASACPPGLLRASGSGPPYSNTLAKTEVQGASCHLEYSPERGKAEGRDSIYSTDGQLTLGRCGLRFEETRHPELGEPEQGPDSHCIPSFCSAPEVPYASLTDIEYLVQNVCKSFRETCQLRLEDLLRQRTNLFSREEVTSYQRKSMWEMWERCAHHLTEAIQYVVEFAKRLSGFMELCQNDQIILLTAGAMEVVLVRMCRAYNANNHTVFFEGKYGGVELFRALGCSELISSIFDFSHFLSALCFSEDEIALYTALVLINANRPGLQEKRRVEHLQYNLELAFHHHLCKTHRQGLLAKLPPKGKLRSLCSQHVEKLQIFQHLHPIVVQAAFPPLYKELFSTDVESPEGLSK
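Luciferase reporter read in Schneider cells carrying Gal4-RORγ (mouse) and UAS-Photinus luciferase; cells given compound 1 h before 700 uM copper sulfate induction, then incubated 20 h at ambient temperature.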
Gal4-VP16 FLuc: counter-screen for ROR gamma inhibitors: Gal4-VP16 reporter | Drosophila S2 Gal4-VP16 UAS-luciferase, luminescence, 20 h | Potency, µM (top dose mostly 53.6 µM), inactives show at the highest dose activity, negative = inhibition, most hits filed as inhibitors | 310,000 compounds, 3.5% hits | AID 2546;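 further: Gal4-VP16 expression switched on by copper sulfate through the metallothionein promoter; potency means the concentration at half of the fitted maximal effect; on the % scale 0 is the no-effect control and ±100 the full control effect; nearly all actives have a fitted effect of over 50% in size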
SW480 rerep: induces DNA re-replication in SW480 colon adenocarcinoma cells | SW480 DNA re-replication, Hoechst DNA content imaging, 48 h | AID 624297 | 340,000 compounds, 1.8% hits | Potency, µM (doses to about 46.1 µM), for inactives: at the highest dose re-replication activation, most hits filed as activators; further: potency means the concentration at half of the fitted maximal effect; % of control where 0% means no effect; nearly all actives have a fitted effect of over 55% in size
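Cells (250 per well) received 23 nL compound or DMSO by pin tool and were kept 48 hr at 37 C, 5% CO2. Nuclei were then stained with Hoechst for 40 min and scanned for DNA content.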
IL1B secr inh: inhibitors of inflammasome signaling (IL-1 beta secretion); 360,000 compounds, 4.7% hits; activity change, % at 57.5 µM; THP-1 LPS/ATP IL-1B secretion, AlphaLISA, 16 h; hits give low values; AID 743279; in the data active means activity change below about -50%; inconclusive means mostly about -30% to -49%; further: on the % scale 0 is the no-effect control and ±100 the full control effect
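THP-1 cells pretreated 1 hr with compounds (up to 57.5 uM final), then stimulated with LPS (250 ng/mL final) plus ATP (1.25 mM final); secreted IL-1B measured by AlphaLISA after 16 hr, decreased signal indicating inhibition.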
* hit, by the source's call; [ ] = dose if it differs, or a comment. Hits are enriched below; roughly 11% of the tested compounds scored in any of these assays. Unless noted, the call rests on the fitted dose curve; in most records, active means well fitted curve in the direction sought with a large enough effect; inconclusive means small, poorly fitted or top-dose-only effect, or another doubt; inactive means no such curve, though single readings can be large; an effect the other way counts as inactive or inconclusive.

For CCCCCC(=O)N1C[C@@H](O)[C@H](n2cc(COC(=O)c3ccccc3)nn2)C[C@@H]1c1ccc(Cl)cc1 the results were IL1B secr inh -7.
Screening CCCCCCCCN1C(=O)[C@H](CC(=O)NCc2ccc(C)o2)C[C@@]2(C(=O)OC)CCCCC=C12 returned IL1B secr inh -54*.
CN1C[C@@H](CO)O[C@@H](n2cnc3c(N4CCOCC4)ncnc32)C1 was read as IL1B secr inh 18.
`Oc1ccc(/C=N/N=C/c2ccc(O)c(O)c2)cc1O` gave MCF10A rereplic 11%, RORgamma inh -18%, Gal4-VP16 FLuc inconclusive, SW480 rerep inconclusive and IL1B secr inh 51.
Screening CC(=O)OCC(NC(=O)C1CCCN1C(=O)OC(C)(C)C)C1OC(n2ccc(=O)[nH]c2=O)C(OC(C)=O)C1OC(C)=O (configuration not stated) returned RORgamma inh -11% and Gal4-VP16 FLuc -4%.
`Cc1ccc(/C=C2\SC(=S)N(CCC(=O)N3CCOCC3)C2=O)cc1` gave MCF10A rereplic -2%, RORgamma inh -15%, Gal4-VP16 FLuc 4%, SW480 rerep inconclusive and IL1B secr inh 12.
Screening COc1ccccc1NC(=S)N(CCCN(C)C)Cc1cc2cc3c(cc2[nH]c1=O)OCO3 returned MCF10A rereplic -3%, RORgamma inh 9%, Gal4-VP16 FLuc -7%, SW480 rerep 0% and IL1B secr inh -23.
`O=C(CSc1nnc(Cn2nnc3ccccc32)o1)N(Cc1ccc(F)cc1)c1ccccc1` gave MCF10A rereplic 17%, RORgamma inh inconclusive, Gal4-VP16 FLuc inconclusive, SW480 rerep -2% and IL1B secr inh -82*.
For COc1cccc(CNC(=O)CCC2CCCN(C(=O)CCC(F)(F)F)C2)c1 (configuration not stated) the results were MCF10A rereplic 14%, RORgamma inh -3%, Gal4-VP16 FLuc 7%, SW480 rerep 5% and IL1B secr inh -4.
CC(NCc1ccc(N(C)C)cc1)C1CC2CCC1C2 (configuration not stated) was read as MCF10A rereplic 4%, RORgamma inh -13%, Gal4-VP16 FLuc 1%, SW480 rerep -1% and IL1B secr inh -61*.
For CCCOP(=O)(c1ccc(N(C)C)cc1)C(O)c1ccc(Cl)cc1Cl (configuration not stated) the results were MCF10A rereplic 15%, RORgamma inh -2%, Gal4-VP16 FLuc 4%, SW480 rerep 1% and IL1B secr inh -79*.
Screening Oc1ccc(CCc2ccccn2)cc1 returned IL1B secr inh 5.
`CCN1CCN(CCCNC(=O)C2CCN(c3nnc(-n4cccc4)s3)CC2)CC1` gave MCF10A rereplic 13%, RORgamma inh -18%, Gal4-VP16 FLuc 2%, SW480 rerep -23% and IL1B secr inh 6.
`CN(C)c1cccc(C(=O)NNC(=S)NC2CC3CCC2C3)c1` (configuration not stated) gave MCF10A rereplic -1%, RORgamma inh 4µM*, Gal4-VP16 FLuc -14%, SW480 rerep -5% and IL1B secr inh -26.
For O=S(=O)(c1cccs1)N1CCN(c2ccc(Cl)cc2)CC1 the results were MCF10A rereplic inconclusive, RORgamma inh 19%, Gal4-VP16 FLuc -14%, SW480 rerep 3% and IL1B secr inh -11.
COc1ccc(CCNC(=O)[C@@H](NC(=O)N2CCn3c2nc2ccccc23)C(C)C)cc1OC was read as MCF10A rereplic 1%, RORgamma inh -14%, Gal4-VP16 FLuc 2%, SW480 rerep -5% and IL1B secr inh -13.
Screening COC(=O)C1=C(CCc2ccccc2)NC(=O)NC1c1ccc(C#N)cc1 (configuration not stated) returned MCF10A rereplic -9%, SW480 rerep -3% and IL1B secr inh -17.
`CC(=O)c1c(N2CCN(c3ccccc3)CC2)nc(=S)n(-c2ccccc2)c1C` gave MCF10A rereplic 21µM*, RORgamma inh 14%, Gal4-VP16 FLuc 1%, SW480 rerep 13% and IL1B secr inh -65*.
CC(C)C[C@H](NC(=O)[C@H](CCCCN)NC(=O)CNC(=O)[C@H](CC(C)C)NC(=O)[C@@H](N)C(C)C)C(=O)N[C@@H](CO)C(=O)N[C@@H](CCC(N)=O)C(=O)N[C@@H](CCC(=O)O)C(=O)N[C@@H](CC(C)C)C(=O)N[C@@H](Cc1cnc[nH]1)C(=O)N[C@@H](CCCCN)C(=O)N[C@@H](CC(C)C)C(=O)N[C@@H](CCC(N)=O)C(=O)N[C@H](C(=O)N[C@@H](Cc1ccc(O)cc1)C(=O)N1CCC[C@H]1C(=O)N[C@@H](CCCNC(=N)N)C(=O)N[C@H](C(=O)N[C@@H](CC(N)=O)C(=O)N[C@H](C(=O)NCC(=O)N[C@@H](CO)C(=O)NCC(=O)N[C@H](C(=O)N1CCC[C@H]1C(N)=O)[C@@H](C)O)[C@@H](C)O)[C@@H](C)O)[C@@H](C)O was read as RORgamma inh 18% and Gal4-VP16 FLuc -1%.
For Cc1cc(C(=O)COc2ccccc2C(N)=O)c(C)n1C1CC1 the results were MCF10A rereplic 0.58µM*, RORgamma inh 3%, Gal4-VP16 FLuc 9%, SW480 rerep -8% and IL1B secr inh -6.
`O=C(NC(=S)Nc1cccc(CO)c1)c1ccc(-c2ccccc2)cc1` gave MCF10A rereplic inconclusive, RORgamma inh 1.6µM*, Gal4-VP16 FLuc 2.8µM*, SW480 rerep 3% and IL1B secr inh -10.
For Fc1ccc(NC(=S)N2CCN(c3ncccn3)CC2)cc1 the results were MCF10A rereplic 0%, RORgamma inh inconclusive, Gal4-VP16 FLuc 17%, SW480 rerep -3% and IL1B secr inh -3.
Screening O=C(Cn1nnnc1CN1CCOCC1)N1CCC(c2cccc(Cl)c2)C1 (configuration not stated) returned MCF10A rereplic -1%, RORgamma inh 5%, Gal4-VP16 FLuc 1%, SW480 rerep 2% and IL1B secr inh -8.
For Oc1ccc(CNc2ccccc2)c2cccnc12 the results were MCF10A rereplic inconclusive, RORgamma inh 16µM*, Gal4-VP16 FLuc 0.79µM*, SW480 rerep inconclusive and IL1B secr inh 9.
For Cc1cc(N/N=C/c2ccc(O)cc2O)c2ccccc2n1 the results were MCF10A rereplic 0%, RORgamma inh inconclusive, Gal4-VP16 FLuc inconclusive, SW480 rerep 7% and IL1B secr inh -15.
COc1cccc(NC(=O)CSc2nc3c(sc4ccccc43)c(=O)n2CCCN2CCCC2)c1 was read as MCF10A rereplic 18µM*, RORgamma inh -22%, Gal4-VP16 FLuc -1%, SW480 rerep inconclusive and IL1B secr inh inconclusive.
Cc1nc(-c2c(C(F)(F)F)noc2-c2ccc(O)cc2O)cs1 was read as MCF10A rereplic 5%, RORgamma inh 80%, Gal4-VP16 FLuc -26%, SW480 rerep inconclusive and IL1B secr inh 0.
For O/N=C1/CC/C(=N\O)c2nn(-c3ccccc3)nc21 the results were MCF10A rereplic -2%, RORgamma inh 12%, Gal4-VP16 FLuc -5%, SW480 rerep -1% and IL1B secr inh -65*.

Bioassay records deposited in PubChem by National Center for Advancing Translational Sciences (NCATS).
